Shown are actives, neighbours in structure and some others; about 3.4% of the full set was active somewhere.
TEAD-YAP inh: TEAD-YAP interaction inhibition, primary screen, TEAD-YAP interaction inhibitor project, luminescence, HEK-TIYL cells; TEAD-Gal4/YAP UAS-luciferase luminescence; inhibition, % at 9.12 µM; 640,000 compounds, 1.4% hits; AID 1259422, 2018; in the data active = inhibition above about 32%;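 note: 0% = median of test compound wells and 100% = reference inhibitor wells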
GPR151 ag: activators of human GPR151, primary screen, cell-based, PathHunter beta-arrestin, luminescence | G-protein coupled receptor 151 (Homo sapiens), Q8TDV0 | 650,000 compounds, 1% hits | activation, % at 11.2 µM | AID 1508602, 2020 | PathHunter beta-arrestin GPR151 cells; in the data active = activation above about 4.9%;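 note: 0% = median of compound wells and 100% = cells with positive control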
Target sequence (Q8TDV0 whole entry, looked up): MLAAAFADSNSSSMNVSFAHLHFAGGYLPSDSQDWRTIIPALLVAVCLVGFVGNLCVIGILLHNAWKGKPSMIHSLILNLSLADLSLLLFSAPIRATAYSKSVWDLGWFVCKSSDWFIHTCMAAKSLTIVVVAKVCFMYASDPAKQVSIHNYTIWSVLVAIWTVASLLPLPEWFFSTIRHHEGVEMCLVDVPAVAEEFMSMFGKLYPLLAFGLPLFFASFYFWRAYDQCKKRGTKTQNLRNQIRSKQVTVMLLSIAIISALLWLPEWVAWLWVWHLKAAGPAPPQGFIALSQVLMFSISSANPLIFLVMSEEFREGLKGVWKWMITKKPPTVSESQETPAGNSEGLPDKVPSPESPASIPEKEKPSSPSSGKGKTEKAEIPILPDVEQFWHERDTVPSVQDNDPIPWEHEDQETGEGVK
FBW7 act: FBW7 E3 ligase activators, primary screen, biochemical, AlphaScreen, human. AlphaScreen FBW7–phospho-cyclin E peptide binding, activator screen. normalized activity (activation), % at 26.1 µM. 650,000 compounds, 0.13% hits; in the data active = normalized activity above about 1.9%;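 note: purified mutant Fbw7 with reduced substrate affinity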
MITF inh: MITF inhibitors, primary screen, biochemical, AlphaScreen, human; AID 1259374, 2018; 650,000 compounds, 0.91% hits; AlphaScreen MITF homodimerization, bead proximity signal; inhibition, % at 2.6 µM; Microphthalmia-associated transcription factor (Homo sapiens), O75030; in the data active = inhibition above about 50%;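 note: 0% = vehicle wells with protein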
An asterisk follows results filed as active.

SMILES | TEAD-YAP inh | GPR151 ag | FBW7 act | MITF inh
N#CC1=C(N)Oc2ccc3ccc(O)cc3c2C1c1cccnc1 (stereo unspecified) | 4 | 0 | 0 | 1
COc1ccc(/C=N/NC(=O)Cc2cccs2)cc1Br | -42 | 2 | 0 | 12
Cn1nnnc1SCC(=O)Nc1ccc2nc(SCc3ccc(Br)cc3)sc2c1 | 2 | 0 | 0 | -3
Cc1ccc2nc(N3CCC(C(=O)NC45CC6CC(CC(O)(C6)C4)C5)CC3)nc(C)c2c1 | 6 | -1 | 0 | -2
O=C(c1cc2c(s1)CCC2)N1CCC(c2ccncc2)CC1 | 33* | -1 | 0 | 17
O=C(CCNC(=O)Oc1ccccc1)NC1CCCCC1 | 6 | -1 | 1.9* | 7
O=C(O)c1ccc2c(c1)C1C=CCC1C(c1ccccc1F)N2 (stereo unspecified) | 4 | 0 | 0 | 56*
COc1cccc(N2C(C)=CC(=C(C#N)C#N)C=C2C)c1 | 2 | 0 | 0 | -13
O=C(/C=C/c1ccc(F)cc1)Nc1ccccn1 | 57* | -8 | 0 | 11
Cc1cc(Cn2cnc3ccccc32)c(C)cc1Cn1cnc2ccccc21 | 36* | 0 | 0 | 8
O=C(O)c1cc(S(=O)(=O)Nc2ccc3c(c2)OCCO3)c(Cl)cc1Cl | 36* | 1 | 0 | 5
CC1CCCCN1c1ncnc2c(-c3ccc([N+](=O)[O-])cc3)nsc12 (stereo unspecified) | -10 | 1 | 0 | -1
CC1CC(C)CN(C(=O)COC(=O)c2ccc(Cl)cc2N)C1 (stereo unspecified) | -7 | 1 | 0 | 3
Cc1cc(Cl)c(OCCn2ccnc2)c(Br)c1 | -16 | -1 | 0 | 27
CCOCCOC(=O)c1[nH]c2c(c1C)C(=O)CC(c1ccco1)C2 (stereo unspecified) | 51* | 0 | 0 | -6
COc1ccccc1CCC(=O)N1CCC(N2CCC(C(=O)NC(C)C)CC2)CC1 | 2 | 0 | 0 | -3
O=C(COc1ccccc1Cl)Nc1cc([N+](=O)[O-])ccc1O | 69* | 0 | 0 | -24
Cc1ccc(N=c2c([N+](=O)[O-])nn(-c3cccc(Cl)c3)n2O)cc1 | 21 | 0 | -1 | 12
CC(=O)Nc1cccc(Oc2ccc3c(c2)C(=O)N(c2cccc(OC(C)=O)c2)C3=O)c1 | 46* | -2 | 0 | -12
O=C(NC1CCCCC1)c1ccc([N+](=O)[O-])cc1Cl | 40* | 1 | 1 | -2
O=C(/C=C\Nc1cccc(F)c1)c1ccc2c(c1)OCO2 | 55* | -4 | 0 | 0
CCCNC(=O)c1cc2sc(Cl)cc2n1CC | 1 | 2 | 0 | 10
CCCNc1nc(N2CCCC(C(=O)N(CC)CC)C2)nc2c1ncn2-c1ccsc1 (stereo unspecified) | 37* | 0 | 0 | -1
COc1ccccc1C(=O)NC(=S)Nc1ccccc1 | 36* | -1 | 0 | 4
Cc1ccc(NC(=O)CC2SC(=Nc3ccccc3)N(CCO)C2=O)c(C)c1 (stereo unspecified) | -4 | -1 | 0 | -7
SMILES | TEAD-YAP inh | GPR151 ag | FBW7 act | MITF inh
CCCN1CCN(c2cc(Nc3cccc(OC)c3)c3c4c(onc24)-c2ccccc2C3=O)CC1 | 6 | 2 | 0 | 61*
Oc1cccc(-c2cnc3c(N4CCOCC4)nccn23)c1 | 80* | 0 | -1 | 10
CCOC(=O)c1sc(NC(=O)c2cccc(SC)c2)cc1C | -32 | -2 | 0 | 25
CCCCOc1ccc(-c2nc(C=Nc3cccc(C)c3)c(O)o2)cc1 | -20 | 3 | 0 | 1
COc1cccc(-c2nc3sc4c(c3c(=O)n2Cc2ccccc2F)CCCC4)c1 | 32* | -1 | 0 | 6
CCN(CC)C(=O)CC1(c2ccccc2Cl)CC(=O)N(CCN(C)C)C1=O (stereo unspecified) | -10 | 0 | 0 | -5
CCOC(=O)c1c(N)sc(-c2ccccc2)c1Cc1ccccc1 | -1 | 1 | 0 | -7
O=C1CC(c2cccc(Br)c2)c2c(ccc3ccccc23)N1 (stereo unspecified) | 51* | 0 | 0 | 5
CC(C)CC(=O)NC(N1CCCC1)C(Cl)(Cl)Cl (stereo unspecified) | -6 | 0 | 0 | -6
OCCNc1nc(Nc2ccc(-n3ccnc3)cc2)nc2c1ncn2-c1ccccc1 | 42* | 0 | 0 | 8
CC1=C(C)/C(=N\S(=O)(=O)c2ccccc2)C=C(Cl)C1=O | 1 | -1 | 0 | 6
CCCNc1cc(Nc2ncccn2)nc(N)n1 | -11 | 0 | 0 | -4
O=C(c1cc(=O)c2ccccc2o1)N1CCCC1 | 16 | 1 | 0 | 1
COc1ccc(CCNc2nc(NC(C)(C)CO)nc(N3CCCC3)n2)cc1OC | -2 | -1 | 0 | 15
O=S(=O)(c1ccc(Cl)cc1)N1CCN(Cc2ccc(O)c3ncccc23)CC1 | 66* | 2 | -1 | 4
Fc1ccc(N=c2oc3ccccc3cc2-c2nc3ccccc3[nH]2)cc1 | -40 | -4 | 0 | 2
COc1cc(OC)cc(-c2cc3nc4c(c(NCc5cccnc5)n3n2)CCC4)c1 | 45* | 0 | 0 | -4
CCSc1nnc(NC(=O)c2cc(Cl)ccc2Cl)s1 | 3 | -1 | 0 | 2
O=C(COC(=O)CCN1C(=O)c2cccc([N+](=O)[O-])c2C1=O)Nc1cccnc1Cl | 0 | 1 | 0 | 3
COc1cc(C(=O)Nc2ccc3c(c2)oc2ccccc23)cc(OC)c1OC | 57* | 0 | 0 | -4
Cc1ccc(CN2CCN(/N=C/c3ccc(O)c(O)c3)CC2)cc1 | 6 | 1 | -1 | 55*
Cc1ccc2oc(-c3ccc(N)cc3O)nc2c1 | 41* | -1 | 0 | -8
COc1ccccc1-n1nc(C(=O)Nc2cccc(NC(C)=O)c2)c2ccccc2c1=O | 2 | 0 | 0 | 7
C=CCN=c1scc(-c2ccc(O)c(C(N)=O)c2)n1/N=C/c1cccc([N+](=O)[O-])c1 | -20 | 2 | 0 | -12
CC(C)c1nc2ccccc2c2nn(CC(=O)N3CCC(C(N)=O)CC3)c(=O)n12 | -1 | -1 | 0 | -10
CN(C)c1cc2c(c(N(C)C)c1)C(=O)c1ccccc1C2=O | -1 | -2 | -1 | 54*
CCOC(=O)NC(C(=O)OC)C(F)(F)F (stereo unspecified) | 1 | -1 | 0 | -13
CCOC(=O)c1c(C)n(C)c2ccc(OCC(O)CN(CC)CC)cc12 (stereo unspecified) | 4 | 4 | 0 | -3
Cc1cc(C=C2C(=O)c3ccccc3C2=O)c(C)n1-c1cc(C(=O)O)cc(C(=O)O)c1 | 0 | 1 | 0 | 64*
CN1CCN(C(CNS(=O)(=O)c2ccc(Cl)cc2)c2ccc3c(c2)OCO3)CC1 (stereo unspecified) | 13 | 0 | 2.4* | 17

Screening results (PubChem)
